{"source": "PubChem BioAssay", "key": {"[1]": {"assay": "liver-stage malaria parasite growth inhibition, primary screen, cell-based, HepG2, luciferase luminescence, HepG2 viability (AID 624349; in the data active means parasite load remaining mostly below about 12%, no sharp cut-off; inactive means mostly above about 10%;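 further: 100% = mean of DMSO negative control wells on the same plate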)", "settings": "P. berghei liver stage in HepG2, luciferase luminescence, concentration not given here; parasite load remaining: stronger effect = lower value; viability: measured here: HepG2 viability without parasites"}, "[2]": {"assay": "stimulators of nuclear beta-catenin in C2C12, primary screen, imaging, WNT3A-conditioned medium, mouse C2C12, NPC library (AID 1117326; in the data active means nuclear beta-catenin stimulation mostly above about 4.2%, no sharp cut-off; inactive means mostly below about 10%)", "settings": "stronger effect = higher value"}, "[3]": {"assay": "stimulators of insulin release from INS-1E, primary screen, cell-based, 5 mM glucose, NPC library (AID 1117329;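 active means compound raises insulin release from rat beta cells at 5 mM glucose, no numeric limit stated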)", "settings": "rat INS-1E insulin secretion, at 10 µM, stronger effect = higher value"}, "[4]": {"assay": "growth inhibition of GSK3B-pretreated HCT116 cells – cell-based, CellTiter-Glo, 0.2 to 20 µM (AID 1117336;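 active means compounds lowering colon cancer cell viability after pretreatment blocking the GSK3B kinase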)", "settings": "HCT116 viability after GSK3B inhibitor, at 20 µM, stronger effect = higher value"}, "[5]": {"assay": "inhibition of endothelial tube formation, primary screen, imaging, VEGF stimulated, CD31 staining, tube area, NPC library (AID 1117340;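 active means compound that reduces growth-factor-driven endothelial tube area in a mixed cell culture, no cutoff stated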)", "settings": "VEGF-stimulated ADSC/ECFC co-culture, at 10 µM, stronger effect = higher value"}, "[6]": {"assay": "glucagon-like peptide 1 release enhancers, primary assay, NCI-H716 cell line, NPC library (AID 1117341;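 active means compound raises GLP1 secretion from the human gut endocrine cells, with no numeric limit stated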)", "settings": "NCI-H716 cells, at 10 µM, stronger effect = higher value"}, "[7]": {"assay": "HCT116 colon cancer cell growth inhibition, primary screen, CellTiter-Glo luminescence, NPC library (AID 1117342;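 active means compounds that lower survival of HCT116 colon cancer cells in the luminescence readout, no numeric limit stated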)", "settings": "at 20 µM (top of the series)"}, "[8]": {"assay": "CellTiter-Glo luminescent readout of SW480 viability loss, NPC library primary (AID 1117343;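 active means compounds that lower viability of the colon cancer cells in the luminescence readout, with no numeric limit stated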)", "settings": "CellTiter-Glo luminescence; at 20 µM (top of the series) unless noted"}, "[9]": {"assay": "decreased DLD-1 cellular survival, CellTiter-Glo luminescent readout, NPC compound collection, primary HTS (AID 1117346;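 active means compounds that lower survival of DLD-1 colon cancer cells in the luminescence readout, no cutoff given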)", "settings": "DLD-1 viability, CellTiter-Glo luminescence; at 20 µM (top of the series)"}, "[10]": {"assay": "sensitizers of A549 cells to miR-34 induction, primary screen, imaging, A549 dox-inducible miR-34, nuclei and caspase counts (AID 1347080)", "settings": "A549 miR-34 inducible, Hoechst nuclei count, 48 h"}, "[11]": {"assay": "survival rescue of mitochondrial mutant cells in low glucose, primary screen, MELAS cybrids, Rieske KO mouse fibroblasts, CellTiter-Glo (AID 1508586;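 active means mean z-score across replicates of 1.96 or higher in either the MELAS or the Rieske mutant cell line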;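 further: z relative to plate mean and SD of compound and empty wells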)"}, "[12]": {"assay": "viability rescue of complex I mutant cybrids, primary screen, cell-based, galactose medium, ATP luminescence (AID 1645843;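 active means z-score of at least 1.8 in each of two replicates, scored against plate mean and spread of sample wells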;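 further: positive z means more ATP and so rescue of galactose-driven cybrid death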)", "settings": "complex I mutant cybrid cells, 72 h, stronger effect = higher value"}, "[13]": {"molecular_target": "ATP-dependent translocase ABCB1 (Homo sapiens) (UniProt P08183)", "sequence (P08183 whole entry, looked up)": "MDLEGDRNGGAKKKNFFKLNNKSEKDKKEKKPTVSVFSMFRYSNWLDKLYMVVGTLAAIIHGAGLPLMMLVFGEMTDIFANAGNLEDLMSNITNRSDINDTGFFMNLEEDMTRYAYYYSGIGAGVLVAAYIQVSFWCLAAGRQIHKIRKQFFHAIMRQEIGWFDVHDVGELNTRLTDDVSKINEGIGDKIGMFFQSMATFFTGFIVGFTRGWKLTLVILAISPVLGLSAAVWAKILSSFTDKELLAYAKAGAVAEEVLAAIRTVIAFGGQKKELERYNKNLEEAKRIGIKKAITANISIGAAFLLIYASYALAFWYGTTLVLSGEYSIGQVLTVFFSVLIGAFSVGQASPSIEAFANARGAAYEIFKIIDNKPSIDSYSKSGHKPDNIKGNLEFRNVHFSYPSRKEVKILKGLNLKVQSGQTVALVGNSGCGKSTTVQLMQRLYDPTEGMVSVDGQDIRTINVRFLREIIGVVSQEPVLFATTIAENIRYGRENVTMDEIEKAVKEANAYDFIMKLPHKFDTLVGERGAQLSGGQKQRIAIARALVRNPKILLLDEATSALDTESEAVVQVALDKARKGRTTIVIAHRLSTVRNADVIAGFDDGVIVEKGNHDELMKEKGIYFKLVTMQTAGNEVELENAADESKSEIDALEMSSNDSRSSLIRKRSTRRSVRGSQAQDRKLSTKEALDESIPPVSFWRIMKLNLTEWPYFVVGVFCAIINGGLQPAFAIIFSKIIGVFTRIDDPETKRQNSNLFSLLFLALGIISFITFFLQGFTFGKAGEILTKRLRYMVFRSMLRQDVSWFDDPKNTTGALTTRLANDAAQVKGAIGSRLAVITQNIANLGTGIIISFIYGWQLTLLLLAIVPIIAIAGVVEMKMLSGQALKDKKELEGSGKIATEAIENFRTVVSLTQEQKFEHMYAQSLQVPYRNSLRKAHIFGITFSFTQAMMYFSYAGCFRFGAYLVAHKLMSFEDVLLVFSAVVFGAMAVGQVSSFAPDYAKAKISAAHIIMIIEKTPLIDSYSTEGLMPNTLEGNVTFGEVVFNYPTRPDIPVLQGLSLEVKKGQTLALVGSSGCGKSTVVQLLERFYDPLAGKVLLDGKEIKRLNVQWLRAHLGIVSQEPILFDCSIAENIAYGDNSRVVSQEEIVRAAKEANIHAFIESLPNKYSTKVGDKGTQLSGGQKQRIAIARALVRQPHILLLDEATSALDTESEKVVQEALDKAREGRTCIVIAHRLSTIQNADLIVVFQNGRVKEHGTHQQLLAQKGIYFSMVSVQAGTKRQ", "assay": "MDR1 (ABCB1) efflux transporter inhibition, cell-based (AID 377; in the data active means fluorescence slope change above about 50%)", "settings": "MDR1-expressing cells, fluorescent substrate accumulation slope; stronger effect = higher value; concentration not given here"}, "[14]": {"assay": "hESC survival regulators, cell-based (AID 493140; call rule not given here;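 further: cells exposed to compounds for four days before counting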)", "settings": "human embryonic stem cell survival screen; stronger effect = higher value"}, "[15]": {"molecular_target": "Mitogen-activated protein kinase 7 (Homo sapiens) (UniProt Q13164)", "sequence (Q13164 whole entry, looked up, the tested form may be a part)": "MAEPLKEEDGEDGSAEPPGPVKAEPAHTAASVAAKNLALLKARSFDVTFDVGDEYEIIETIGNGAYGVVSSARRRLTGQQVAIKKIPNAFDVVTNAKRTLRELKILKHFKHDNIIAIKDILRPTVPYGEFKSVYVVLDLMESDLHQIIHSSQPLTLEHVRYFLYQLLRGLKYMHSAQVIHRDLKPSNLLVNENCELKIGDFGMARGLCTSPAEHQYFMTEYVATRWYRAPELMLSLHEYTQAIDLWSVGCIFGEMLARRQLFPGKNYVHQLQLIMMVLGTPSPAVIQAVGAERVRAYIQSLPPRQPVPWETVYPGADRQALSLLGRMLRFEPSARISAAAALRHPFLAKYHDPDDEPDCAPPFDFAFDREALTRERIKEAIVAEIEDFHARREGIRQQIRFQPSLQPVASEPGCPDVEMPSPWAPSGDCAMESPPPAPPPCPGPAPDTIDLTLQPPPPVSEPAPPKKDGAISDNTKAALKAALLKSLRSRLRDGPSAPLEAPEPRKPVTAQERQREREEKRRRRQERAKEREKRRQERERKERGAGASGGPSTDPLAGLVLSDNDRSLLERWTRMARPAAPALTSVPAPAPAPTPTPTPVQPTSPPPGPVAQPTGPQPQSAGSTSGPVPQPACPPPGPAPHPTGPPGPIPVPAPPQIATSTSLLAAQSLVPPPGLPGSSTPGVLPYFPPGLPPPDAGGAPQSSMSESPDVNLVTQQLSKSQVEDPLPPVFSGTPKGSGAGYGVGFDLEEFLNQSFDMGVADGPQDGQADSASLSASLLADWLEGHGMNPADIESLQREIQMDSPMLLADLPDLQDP", "assay": "ERK5 transactivation activators in reporter cells, primary screen, cell-based, HTS (AID 1508626;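 active means luciferase signal above three times the same-plate solvent-only control wells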;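 further: luciferase driven by Gal4-ERK5 fusion binding five Gal4 sites before minimal TATA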)", "settings": "HeLa Gal4-ERK5 transactivation, 18 h, at 5 µM, stronger effect = higher value"}, "[16]": {"molecular_target": "NAD(+) hydrolase SARM1 (Homo sapiens) (UniProt Q6SZW1)", "sequence (Q6SZW1 whole entry, looked up)": "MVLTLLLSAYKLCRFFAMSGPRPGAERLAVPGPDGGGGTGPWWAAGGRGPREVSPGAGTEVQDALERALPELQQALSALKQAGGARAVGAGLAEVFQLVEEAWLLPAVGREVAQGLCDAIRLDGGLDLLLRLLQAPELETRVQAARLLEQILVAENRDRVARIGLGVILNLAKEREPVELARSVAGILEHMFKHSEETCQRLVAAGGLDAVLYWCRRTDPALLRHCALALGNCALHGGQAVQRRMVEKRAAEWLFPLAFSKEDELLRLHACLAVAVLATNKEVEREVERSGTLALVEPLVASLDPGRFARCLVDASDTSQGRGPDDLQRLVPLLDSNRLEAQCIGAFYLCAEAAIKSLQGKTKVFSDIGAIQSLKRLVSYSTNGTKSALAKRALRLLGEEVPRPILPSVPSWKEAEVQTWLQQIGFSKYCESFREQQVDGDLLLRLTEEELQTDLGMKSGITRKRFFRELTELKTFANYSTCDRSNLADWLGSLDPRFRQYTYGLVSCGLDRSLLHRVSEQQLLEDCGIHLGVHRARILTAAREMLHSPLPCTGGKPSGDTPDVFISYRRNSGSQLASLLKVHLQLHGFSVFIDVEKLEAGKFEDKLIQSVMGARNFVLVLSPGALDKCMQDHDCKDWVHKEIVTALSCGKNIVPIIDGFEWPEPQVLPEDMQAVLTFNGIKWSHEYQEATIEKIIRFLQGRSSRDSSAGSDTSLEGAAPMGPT", "assay": "SARM1 TIR NADase inhibitors, cell lysate, NAD-Glo luminescence (AID 1508614;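 active means compound whose remaining NAD level is above about 45 nM, limit read from the data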)", "settings": "SAM-TIR HEK293T lysate NADase, at 1 µM, stronger effect = higher value"}, "[17]": {"settings": "stronger effect = lower value, cell number ratio, induced over uninduced"}, "[18]": {"settings": "measured here: relative caspase fold change +Dox/-Dox"}, "[19]": {"settings": "measured here: total cells with miR-34 induction, stronger effect = lower value"}, "[20]": {"settings": "measured here: total cells without miR-34 induction"}, "[21]": {"settings": "MELAS cybrid survival, CellTiter-Glo 48 h, stronger effect = higher value"}, "[22]": {"settings": "Rieske KO mouse fibroblast survival, CellTiter-Glo 72 h"}}, "note": "“And” between values parts separate entries of the source, which are not always exact repeats. Equal values may be shown once. Inconclusive results are not listed. The source made the active and inactive calls.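 How the source made its calls, unless noted: active means compounds whose cell count with miR-34 switched on is under 0.7 times the count with it off; inactive means the rest.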", "data": [{"smiles": "COc1ccc(-c2cc(=S)ss2)cc1", "values": [{"measurement": "parasite load remaining", "setting": "[1]", "result": "61.1% (inactive)"}, {"measurement": "viability", "setting": "[1]", "result": 107, "unit": "%"}, {"measurement": "nuclear beta-catenin stimulation", "setting": "[2]; at 10 µM", "result": "-1.5% (inactive)"}, {"measurement": "nuclear beta-catenin stimulation", "setting": "[2]; stimulation, at 2 µM", "result": -0.3, "unit": "%"}, {"measurement": "insulin secretion stimulation", "setting": "[3]", "result": "3.1% (inactive)"}, {"measurement": "viability decrease", "setting": "[4]", "result": "11.9% (inactive)"}, {"measurement": "tube area decrease", "setting": "[5]", "result": "-0.7% (inactive)"}, {"measurement": "GLP1 secretion stimulation", "setting": "[6]", "result": "-6.2% (inactive)"}, {"measurement": "inhibition of viability", "setting": "[7]", "result": "27.2% (inactive)"}, {"measurement": "viability decrease (inhibition)", "setting": "[8]", "result": "22.2% (inactive)"}, {"measurement": "viability decrease (inhibition)", "setting": "[9]", "result": "11% (inactive)"}, {"measurement": "fold change", "setting": "[10]; [17]", "result": "0.899 (inactive)"}, {"measurement": "fold change", "setting": "[10]; [18]", "result": 1.14}, {"measurement": "cell count", "setting": "[10]; [19]", "result": 8880}, {"measurement": "cell count", "setting": "[10]; [20]", "result": 9880}, {"measurement": "z-score", "setting": "[11]; [21]", "result": "0.776 (inactive) and 0.734 (inactive)"}, {"measurement": "z-score", "setting": "[11]; [22]", "result": "0.201 and 0.472"}, {"measurement": "z-score", "setting": "[12]", "result": "0.675 (inactive)"}]}, {"smiles": "O=P(O)(O)OC(CO)CO", "values": [{"measurement": "nuclear beta-catenin stimulation", "setting": "[2]; at 10 µM", "result": "0.1% (inactive)"}, {"measurement": "nuclear beta-catenin stimulation", "setting": "[2]; stimulation, at 2 µM", "result": 0.7, "unit": "%"}, {"measurement": "insulin secretion stimulation", "setting": "[3]", "result": "1.2% (inactive)"}, {"measurement": "viability decrease", "setting": "[4]", "result": "3.9% (inactive)"}, {"measurement": "tube area decrease", "setting": "[5]", "result": "14.1% (inactive)"}, {"measurement": "GLP1 secretion stimulation", "setting": "[6]", "result": "-1.6% (inactive)"}, {"measurement": "inhibition of viability", "setting": "[7]", "result": "-0.7% (inactive)"}, {"measurement": "viability decrease (inhibition)", "setting": "[8]", "result": "-2% (inactive)"}, {"measurement": "viability decrease (inhibition)", "setting": "[9]", "result": "-3.3% (inactive)"}, {"measurement": "fold change", "setting": "[10]; [17]", "result": "0.854 (inactive)"}, {"measurement": "fold change", "setting": "[10]; [18]", "result": 0.424}, {"measurement": "cell count", "setting": "[10]; [19]", "result": 8550}, {"measurement": "cell count", "setting": "[10]; [20]", "result": 10000}, {"measurement": "z-score", "setting": "[11]; [21]", "result": "0.561 (inactive)"}, {"measurement": "z-score", "setting": "[11]; [22]", "result": -0.261}, {"measurement": "z-score", "setting": "[12]", "result": "0.385 (inactive)"}]}, {"smiles": "COc1ccc(C=CC(=O)Nc2ccccc2C(=O)O)cc1OC", "values": [{"measurement": "nuclear beta-catenin stimulation", "setting": "[2]; at 10 µM", "result": "-1.3% (inactive)"}, {"measurement": "nuclear beta-catenin stimulation", "setting": "[2]; stimulation, at 2 µM", "result": 2.1, "unit": "%"}, {"measurement": "insulin secretion stimulation", "setting": "[3]", "result": "0.9% (inactive)"}, {"measurement": "viability decrease", "setting": "[4]", "result": "4.3% (inactive)"}, {"measurement": "tube area decrease", "setting": "[5]", "result": "-1.3% (inactive)"}, {"measurement": "GLP1 secretion stimulation", "setting": "[6]", "result": "-5.7% (inactive)"}, {"measurement": "inhibition of viability", "setting": "[7]", "result": "-5.8% (inactive)"}, {"measurement": "viability decrease (inhibition)", "setting": "[8]", "result": "4.8% (inactive)"}, {"measurement": "viability decrease (inhibition)", "setting": "[9]", "result": "-29.2% (inactive)"}, {"measurement": "fold change", "setting": "[10]; [17]", "result": "0.906 (inactive) and 0.975 (inactive)"}, {"measurement": "fold change", "setting": "[10]; [18]", "result": "1.48 and 0.856"}, {"measurement": "cell count", "setting": "[10]; [19]", "result": "9440 and 8000"}, {"measurement": "cell count", "setting": "[10]; [20]", "result": "10400 and 8210"}, {"measurement": "z-score", "setting": "[11]; [21]", "result": "-0.386 (inactive)"}, {"measurement": "z-score", "setting": "[11]; [22]", "result": 0.573}, {"measurement": "z-score", "setting": "[12]", "result": "0.955 (inactive)"}]}, {"smiles": "C[C@H](NCCc1ccc(O)cc1)[C@H](O)c1ccc(O)cc1", "values": [{"measurement": "fluorescence slope change", "setting": "[13]", "result": "27.4% (inactive)"}, {"measurement": "survival", "setting": "[14]", "result": "5.58 (inactive)"}, {"measurement": "parasite load remaining", "setting": "[1]", "result": "80.4% (inactive) and 86.8% (inactive)"}, {"measurement": "viability", "setting": "[1]", "result": "111% and 73.3%"}, {"measurement": "nuclear beta-catenin stimulation", "setting": "[2]; at 10 µM", "result": "-1.4% (inactive)"}, {"measurement": "nuclear beta-catenin stimulation", "setting": "[2]; stimulation, at 2 µM", "result": -0.2, "unit": "%"}, {"measurement": "insulin secretion stimulation", "setting": "[3]", "result": "4.3% (inactive)"}, {"measurement": "viability decrease", "setting": "[4]", "result": "-8.6% (inactive)"}, {"measurement": "tube area decrease", "setting": "[5]", "result": "5.1% (inactive)"}, {"measurement": "GLP1 secretion stimulation", "setting": "[6]", "result": "-4.3% (inactive)"}, {"measurement": "inhibition of viability", "setting": "[7]", "result": "4.7% (inactive)"}, {"measurement": "viability decrease (inhibition)", "setting": "[8]", "result": "0.4% (inactive)"}, {"measurement": "viability decrease (inhibition)", "setting": "[9]", "result": "-16.7% (inactive)"}, {"measurement": "fold change", "setting": "[10]; [17]", "result": "0.881 (inactive) and 0.9 (inactive)"}, {"measurement": "fold change", "setting": "[10]; [18]", "result": "1.49 and 0.723"}, {"measurement": "cell count", "setting": "[10]; [19]", "result": "8830 and 9090"}, {"measurement": "cell count", "setting": "[10]; [20]", "result": "10000 and 10100"}, {"measurement": "z-score", "setting": "[11]; [21]", "result": "-0.276 (inactive) and 0.441 (inactive)"}, {"measurement": "z-score", "setting": "[11]; [22]", "result": "-0.155 and 0.32"}, {"measurement": "luciferase signal", "setting": "[15]", "result": "96 AU (inactive)"}]}, {"smiles": "C=CCNC(N)=S", "values": [{"measurement": "nuclear beta-catenin stimulation", "setting": "[2]; at 10 µM", "result": "5.1% (inactive)"}, {"measurement": "nuclear beta-catenin stimulation", "setting": "[2]; stimulation, at 2 µM", "result": 2.3, "unit": "%"}, {"measurement": "insulin secretion stimulation", "setting": "[3]", "result": "-0.8% (inactive)"}, {"measurement": "viability decrease", "setting": "[4]", "result": "-2.15% (inactive)"}, {"measurement": "tube area decrease", "setting": "[5]", "result": "-31.3% (inactive)"}, {"measurement": "GLP1 secretion stimulation", "setting": "[6]", "result": "-0.3% (inactive)"}, {"measurement": "inhibition of viability", "setting": "[7]", "result": "-19.1% (inactive)"}, {"measurement": "viability decrease (inhibition)", "setting": "[8]", "result": "23.8% (active)"}, {"measurement": "viability decrease (inhibition)", "setting": "[9]", "result": "-4.7% (inactive)"}, {"measurement": "fold change", "setting": "[10]; [17]", "result": "0.867 (inactive) and 0.831 (inactive)"}, {"measurement": "fold change", "setting": "[10]; [18]", "result": "1.24 and 0.686"}, {"measurement": "cell count", "setting": "[10]; [19]", "result": "7540 and 8140"}, {"measurement": "cell count", "setting": "[10]; [20]", "result": "8690 and 9790"}, {"measurement": "z-score", "setting": "[11]; [21]", "result": "-0.239 (inactive)"}, {"measurement": "z-score", "setting": "[11]; [22]", "result": -0.148}, {"measurement": "remaining NAD", "setting": "[16]", "result": "10 nM (inactive)"}]}]}
